# Experimental data reported in ChEMBL document CHEMBL3988442, “University of Dundee, Small-Polar-MMV Screening Library” (2021).
# In all, about 48,000 compounds went through this assay and about 13,000 (27%) showed an effect of 50% or more. The list shows a part of the results.
# System: Wolbachia pipientis
# Assay: Anti-Wolbachia Cell-Based Screen
# Type: functional
# Set-up: scale not given: in the data most compounds retested in dose-response had high values
# Details: 5 µM
row,SMILES,Percent Effect
1,O=C(c1nc2c(s1)CCCN2C(=O)C1CC1)N1CCOCC1,0.08995%
2,CNCC(=O)NC1CC(C)(C)Cc2nc(C(C)(C)C)ncc21 (centres undefined),107.2%
3,Cc1nnc(NCCc2nc3ccc(F)cc3n2C)c(C#N)c1C,-11.69%
4,Cn1cc(CN2CCCC3(COCCN(Cc4c[nH]nn4)C3)C2)cn1.O=C(O)C(F)(F)F.O=C(O)C(F)(F)F (centres undefined),-3.726%
5,CC1(c2[nH]ncc2C(N)=O)CCN(c2ncccn2)CC1,105.4%
6,COc1cc(N(C)Cc2cc(C(C)(C)C)n[nH]2)ncn1,-14.87%
7,CC(C)C(=O)N1CCC(CNc2nc(C(C)C)nc3c2cnn3C)CC1,-5.658%
8,Cc1ccc(NCc2cnc3n2CCN(c2ncccn2)CC3)nn1,97.55%
9,Cc1noc(C)c1CCC(=O)N1CCCC(n2cccn2)C1 (centres undefined),112.2%
10,CC(CCc1ccccc1F)C(=O)NS(=O)(=O)CC1CC1 (centres undefined),-8.345%
11,CC(C)Sc1nnc(CCNC(=O)OC(C)(C)C)o1,12.98%
12,c1ccc2c(c1)OCCC2NCc1ccc(N2CCOCC2)cc1 (centres undefined),6.608%
13,NC(=O)C1CCCN(C(=O)c2ccc(-n3ccnc3)cc2)C1 (centres undefined),0.2074%
14,CC(C)NC(=O)N(Cc1cc(O)nc2ccccc12)C(C)C,134.4%
15,COc1ccc(CNc2cc(-c3nc(C)no3)ccn2)c(OC)c1,-6.518%
16,CN(CC(F)(F)F)C(=O)CNC(=O)N1CCCC(C(F)(F)F)C1 (centres undefined),92.98%
17,Cc1cccnc1CN1CCN(C(=O)CCn2ccc(=O)[nH]c2=O)CC1,-10.51%
18,O=C(CN1CCC(c2ccnn2CCO)CC1)NCc1cccs1,-0.7289%
19,CCN1Cc2c(C(=O)NC(C)C)ncn2-c2ccccc2S1(=O)=O,-5.811%
20,Cc1ccnc(NC(=O)C2CCCO2)c1 (centres undefined),0.6753%
21,NC(=O)C1CCCN1Cc1ccccc1NC(=O)Cc1cccc(F)c1 (centres undefined),-5.666%
22,CN(c1ncc(C(=O)NCc2ccccc2)c(N)n1)C1CCCCC1,2.294%
23,CC1=C(C(=O)N2CCOC(Cc3cccc(C(F)(F)F)c3)C2)OCCO1 (centres undefined),-4.78%
24,Cc1c(Br)cccc1C(=O)NCC1CCCNC1.Cl (centres undefined),0.4435%
25,CC(C)CN1C(=O)C2(CCCC2)NC1c1c[nH]nc1-c1cccnc1 (centres undefined),-9.401%
26,CCCNC(=O)c1ccc(NC(=O)NC(C)c2ccccn2)cc1 (centres undefined),-5.222%

row,SMILES,Percent Effect
1,CCOCc1ccccc1NC(=O)NC1CCN(C2CCCC2)C1 (centres undefined),-8.399%
2,CSCC(C)(O)CNC(=O)c1cc(F)ccc1Br (centres undefined),-2.784%
3,O=S(=O)(NCC1(O)CCOc2ccccc21)c1ccccc1F (centres undefined),0%
4,CC(C)(C)[S+]([O-])CCNC(=O)c1cccc2ncccc12 (centres undefined),-2.962%
5,CCSc1ccc(C(=O)N2CC[C@](O)(CC)[C@H](O)C2)s1,107.9%
6,COCCN1C[C@H]2CC[C@@H]1CN(C(=O)c1ccc(Cl)cc1)C2,3.109%
7,CC(=O)N1CCC(c2[nH]ncc2S(C)(=O)=O)CC1,87.45%
8,Cn1c2c(ccc1=O)CC(NC(=O)Cc1ccsc1)CC2 (centres undefined),-9.793%
9,Cc1[nH]ccc1C(=O)N[C@H]1CN(CCO)C[C@@H]1C1CC1,-10.03%
10,Cc1ccsc1C(=O)N1CC(C(=O)N2CCCC2)C2(CCOCC2)C1 (centres undefined),-0.2023%
11,CC(=O)NC(Cc1c[nH]c2cc(F)ccc12)C(=O)Nc1nncs1 (centres undefined),-20.07%
12,Cc1cc(N2CCC(NC(=O)CCc3cnn(C)c3)CC2)nc(C)n1,-6.539%
13,Cc1nccn1C1CCCN(C(=O)c2cccc(Cn3ccnc3)c2)C1 (centres undefined),99.35%
14,CC[C@@]1(O)CCN(c2ncc(Cl)cc2F)C[C@H]1O,-11.81%
15,Cc1cc(C)n2nc(C(=O)N3CCCC4(CNC(=O)O4)C3)cc2n1 (centres undefined),1.638%
16,OC1(CNc2ccc(Br)cn2)CCSCC1,5.842%
17,CN(C)CC1(O)CCN(C(=O)c2cnc(-c3cccnc3)nc2)C1 (centres undefined),-2.107%
18,NC(=O)C(Nc1cccc(CO)c1)c1ccc(Br)cc1 (centres undefined),-1.327%
19,CC(CS(C)(=O)=O)NCc1cc(Cl)ccc1F (centres undefined),6.588%
20,Cc1noc(CN2CCOC(CN(C)C)C2)n1 (centres undefined),4.204%
21,Cc1cc(CC(C)Nc2nc(C3CCCC3)nc3c2cnn3C)[nH]n1 (centres undefined),4.574%
22,O=C(C1CCOCC1)N1CCc2ncnc(-c3ccccc3)c2CC1,-2.988%
23,CS(=O)(=O)CCC(=O)Nc1cc(F)ccc1OCC1CCCO1 (centres undefined),92.36%
24,CC(C)Oc1ccccc1C(=O)NCCc1nncn1C,-7.55%
25,O=C1CCC(=O)N1CCN1CCOC(c2ccsc2)C1 (centres undefined),-5.454%
26,CC(C)Cc1noc(CN2CCN(C(=O)c3cccs3)CC2)n1,-25.07%

row,SMILES,Percent Effect
1,CCCC(=O)Nc1cc2c(cc1OC)NC(=O)CC2c1ccc(CC)o1 (centres undefined),133.6%
2,CN(c1c(F)cccc1F)S(=O)(=O)c1cc2c(c(C(=O)O)c1)OCCO2,7.763%
3,O=C(NCC1CC1)C1CCC2(CCN(C(=O)c3ccncc3)CC2)O1.O=C(O)C(F)(F)F (centres undefined),111.8%
4,CN(Cc1nc(-c2cccnc2)no1)C(=O)c1cccn1C,-3.845%
5,CC(C)C(=O)NC1COC2(CCN(Cc3cccnc3)CC2)C1.O=C(O)C(F)(F)F.O=C(O)C(F)(F)F (centres undefined),-8.179%
6,CC(=O)N1CCN(Cc2ccc(C(F)(F)F)cc2F)CC(O)C1 (centres undefined),-3.674%
7,O=C(NCc1cn2c(n1)CN(Cc1cccnc1)CC2)C1CCC1.O=C(O)C(F)(F)F.O=C(O)C(F)(F)F,-2.2%
8,COc1cccc([C@@H]2CN(C3CSCCSC3)C[C@H]2C(=O)O)c1,-1.681%
9,CCOC(=O)[C@H]1[C@@H](O)C(=O)N(C)C12CCN(C(=O)CC1CCCC1)CC2,108.5%
10,Cc1c(Cl)c(C(=O)N2CC[C@H](N3CCOCC3)[C@H](CCCO)C2)nn1C,-7.195%
11,O=C1CCC2(CCN(c3cccc(C(F)(F)F)n3)CC2)CN1CCO,4.395%
12,CCc1csc(C2CCCN(C(=O)c3c[nH]c(C)n3)C2)n1 (centres undefined),6.503%
13,CC(=O)c1ccc(NC(=O)NC(C)c2ccc3c(c2)CC(=O)N3)cc1 (centres undefined),0.8032%
14,O=C(O)C(F)(F)F.O=C(O)C(F)(F)F.O=C(O)c1cc2c(nc1-c1ccsc1)CCN(C1CCOC1)CC2 (centres undefined),-18.13%
15,Nc1cc2c(nn1)CCN(C(=O)c1csc(-c3ccco3)n1)C2,-0.9791%
16,CCN1Cc2ccccc2CC2(CCN(CC(=O)O)CC2)C1=O.O=C(O)C(F)(F)F,108.1%
17,CC(NC(=O)CN(C)S(C)(=O)=O)c1ccc(F)cc1 (centres undefined),-21.23%
18,O=C(CCn1cnnc1)N1CCCC(c2ncc[nH]2)C1 (centres undefined),-20.34%
19,CCSCc1cccc(NC2CCN(C)C2=O)c1 (centres undefined),-4.409%
20,CNc1cncc(C2CCCN2C(=O)c2ccc3oc(C)cc3c2)n1 (centres undefined),6.468%
21,O=C(NCC1CCOC1)c1cc(-c2ccc(F)cc2)[nH]n1 (centres undefined),-3.417%
22,CCCn1[nH]cc/c1=N\C(=O)CN1CCOC(Cn2cc(C)cn2)C1 (centres undefined),12.63%
23,Cc1nc2c(c(NCCNC(=O)C(C)C)n1)Cc1ccccc1OC2,89.1%
24,COCCN1CCN(Cc2ccc3nsnc3c2)[C@H]2CS(=O)(=O)C[C@H]21,0.2231%
25,Cc1n[nH]c(C)c1Sc1ccccc1NC(=O)N1CCCC(C(N)=O)C1 (centres undefined),-0.33%
26,CSc1ccsc1C(=O)NCCNC(=O)C1CC1,-5.162%

row,SMILES,Percent Effect
1,CN1CCN(CCC(F)(F)C(F)F)CC12CCNC(=O)CC2 (centres undefined),7.69%
2,COc1cccc(-c2noc(C3CCN(Cc4ccc(C)cc4)C3)n2)c1.Cl (centres undefined),91%
3,CC[C@H]1CN(C(=O)C(C)(C)C)CC[C@H]1CC(=O)O,0.9693%
4,O=C(O)C(F)(F)F.O=C(O)C(F)(F)F.O=C(O)C(F)(F)F.c1coc(CN2C[C@@H]3OCCN(CCN4CCCC4)[C@@H]3C2)c1,-5.292%
5,CN1CCN(C(=O)[C@@H]2CN(C)C[C@]23COc2ccc(F)cc2C3=O)CC1,67.23%
6,COCCN1CCC1c1cc(NC2CCCC2)nc(C)n1 (centres undefined),74.49%
7,COc1ncccc1C(=O)N1CCCC(n2ccnc2C)C1 (centres undefined),125.3%
8,O=C(COCC1CC1)N1CCN(C(=O)Cc2ccccn2)CC1,1.286%
9,CC(C)(CNC(=O)CCOc1cccc(F)c1)C(N)=O,-11.69%
10,O=C(O)C(F)(F)F.O=C1NC2(CCN(CCO)CC2)CC1c1ccccc1 (centres undefined),-11.42%
11,CCC(CC)CS(=O)(=O)NC(=O)C1CCC1,-17.91%
12,Cc1ccc(S(=O)(=O)Nc2cccnc2O)cc1C,0.1699%
13,CCS(=O)(=O)N1C[C@@H](OCc2cccnc2)[C@H]2OCCC[C@H]21.O=C(O)C(F)(F)F,-26.44%
14,Cc1ncsc1CN1CCN(C)C2(CCC(=O)N(CCO)CC2)C1 (centres undefined),-3.684%
15,O=C(Cn1ccc2sccc2c1=O)NCc1ccc2c(c1)OCO2,0.2723%
16,CNC(=O)c1ccc(NC(=O)NC(C)CCc2cccn2C)c(C)c1 (centres undefined),7.929%
17,CCN(C)C[C@@H]1CN(C(=O)c2cc(-c3ccc(F)cc3)n[nH]2)C[C@@H]1CO,95.72%
18,Cn1cc(NC(=O)N2CCC(CN3CCCC3)CC2)ccc1=O,-5.518%
19,CCNS(=O)(=O)c1ccc(C)c(C(=O)N(C)Cc2ccccc2C)c1,-10.61%
20,Cn1c(CN2CCCCC2)nnc1C1CCN(c2nccc(N)n2)CC1,-10.02%
21,CC1CCN(S(=O)(=O)NC2CCCCNC2=O)CC1 (centres undefined),36.47%
22,O=C(c1cc(Cl)c[nH]c1=O)N1C[C@@H]2CC[C@H](C1)N(Cc1ccccc1)C2,80.73%
23,CC(c1ccc(-c2cnc(N)nc2)cc1)N1CCOCC1 (centres undefined),42.28%
24,Cc1nn(C)cc1NC(=O)CC1CCN(C(=O)Cc2ccccc2)CC1,152.2%
25,CC(C)C(=O)NCc1ccccc1NS(=O)(=O)c1ccccc1,-3.24%
26,Cc1cc(C(=O)N(C)Cc2ccn[nH]2)c(NC(=O)C(C)(C)C)s1,-4.418%
